hcDAF-12 act – activators of H. contortus DAF-12 nuclear receptor. 1.4% of 370,000 active. HEK293 hcDAF-12 lit1-tk-luc reporter, luminescence; 0% DMSO, 100% Δ7-dafachronic acid. activation, % at 6.8 µM;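 active = activation above the mean of all tested compounds plus 3 SD, cut at about 5.5% in these data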;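 note: 100% = response to 3 µM Δ7-dafachronic acid high control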
ssDAF-12 act – activates DAF-12 receptor from parasite S. stercoralis. HEK293 ssDAF-12/GRIP1 lit1-tk-luc reporter, luminescence; % of 3 µM dafachronic acid response. activation, % at 6.8 µM. 1% of 370,000 active. AID 652126;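 active = activation above the mean over all tested compounds plus 3 SD, cut at about 0.9% in these data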;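 note: 0% = DMSO-only wells and 100% = 3 µM delta7-dafachronic acid wells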
SMARCA2 act – increases SMARCA2 function in MMTV reporter cells. MG213 cells, MMTV-luciferase reporter, dexamethasone, overnight. activation, % at 9.1 µM. 1% of 370,000 active. AID 652017; in the data active = activation above about 7.8%;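 note: 0% = vehicle wells and 100% = reference activator wells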
DAX1 inh-1 – DAX1 (NR0B1) inhibition, primary screen; HEK293T StAR-luciferase reporter, SF-1/DAX-1 repression relief; inhibition, % at 6.8 µM; 1.1% of 370,000 active;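 active = inhibition above the mean over all tested compounds plus 3 SD, cut at about 3.6% in these data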;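 note: 0% = DAX-1 cells with DMSO and 100% = cells lacking DAX-1 with DMSO; higher inhibition means more luminescence from relief of DAX-1 repression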
DAX1 inh-2 – NR0B1 (DAX1) inhibition; inhibition, % at 6.75 µM; P51843; 0.99% of 340,000 active; AID 504766; HEK293 Gal4-DAX1 luciferase reporter, luminescence;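 active = inhibition above the mean over all tested compounds plus 3 SD, cut at about 4.2% in these data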;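 note: 0% = DAX1-transfected cells with DMSO and 100% = empty-vector control cells with DMSO; inhibition shows as a rise in luminescence from relieved DAX1 repression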
Target sequence (P51843 207-470 limits assumed): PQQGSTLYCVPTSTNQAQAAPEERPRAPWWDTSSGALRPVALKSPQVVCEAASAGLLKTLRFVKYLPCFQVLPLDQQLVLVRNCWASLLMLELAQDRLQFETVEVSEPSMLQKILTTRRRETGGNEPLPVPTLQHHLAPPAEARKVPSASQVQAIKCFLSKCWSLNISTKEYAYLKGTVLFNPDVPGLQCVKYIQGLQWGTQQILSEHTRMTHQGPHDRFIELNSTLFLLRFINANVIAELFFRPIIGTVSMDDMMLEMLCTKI
hgDAF-12 ag – hgDAF-12 agonism, primary luciferase screen | activation, % at 6.8 µM | 1.8% of 370,000 active | AID 687014 | HEK293 GAL4-hgDAF12 UAS-luciferase reporter, agonist luminescence; normalized to butyrate control;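 active = activation above a cutoff set at the mean of all screened compounds plus 3 SD, cut at about 10% in these data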;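 note: 0% = DMSO wells and 100% = sodium butyrate wells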
SMARCA2 act conf – confirmation of SMARCA2 (BRM) function activators. MG213 cells, MMTV-luciferase with dexamethasone, luminescence, overnight; MG213 cells expressing E1A, Rb sequestered; DMSO wells 0%, reference activator 100%. 30% of 3,500 active. AID 652260. activation, % at 9.1 µM. shares compounds with SMARCA2 act;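 active = activation above its plate's cutoff, the mean activation of tested wells plus 3 SD, cut at about 7.9% in these data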
VP16 Luc act – activates GAL4-VP16 luciferase, flagging SMARCA2 activator hits. 41% of 3,500 active. activation, % at 9.1 µM. AID 686939. HEK293 GAL4-VP16 pG5luc reporter, luciferase luminescence; scaled: DMSO wells 0%, SAHA wells 100%. shares compounds with SMARCA2 act;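 active = activation above the solvent-only control well mean plus 3 SD, averaged across control plates, cut at about 5.2% in these data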
Starred values were filed as active, the others as inactive. Rows were chosen to be rich in hits. Some 4.8% of all compounds tested hit in one or more screens of this group.

CC(C)C(C(=O)NCc1ccccc1)N(C)Cc1ccc(Cl)c(Cl)c1 (configuration not stated) was read as hcDAF-12 act -1, ssDAF-12 act -1, SMARCA2 act -6, DAX1 inh-1 2 and hgDAF-12 ag 1.
For O=[N+]([O-])c1ccccc1N/N=C/c1cc2ccccc2nc1Cl the results were hcDAF-12 act 3, ssDAF-12 act 0, SMARCA2 act 8.2*, DAX1 inh-1 0, DAX1 inh-2 2, hgDAF-12 ag 4, SMARCA2 act conf 11* and VP16 Luc act 5.3*.
For Cc1csc(NC(=O)c2nc3nccc(C)n3n2)n1 the results were hcDAF-12 act 1, ssDAF-12 act -1, SMARCA2 act 8.6*, DAX1 inh-1 1, DAX1 inh-2 0, hgDAF-12 ag 4, SMARCA2 act conf 4 and VP16 Luc act 4.
Screening O=C(N/N=C/c1ccccc1C(F)(F)F)c1ccc(O)cc1 returned hcDAF-12 act 1, ssDAF-12 act 0, SMARCA2 act 8.3*, DAX1 inh-1 2, DAX1 inh-2 5.0*, hgDAF-12 ag 7, SMARCA2 act conf 2 and VP16 Luc act 9.4*.
`Cc1ccccc1NC(=O)C1COc2ccccc2O1` (configuration not stated) gave hcDAF-12 act 0, ssDAF-12 act 0, SMARCA2 act 0, DAX1 inh-1 0, DAX1 inh-2 2 and hgDAF-12 ag 2.
`Cn1nccc1C(=O)Nc1sc2c(c1C(N)=O)CCCC2` gave hcDAF-12 act 2, ssDAF-12 act -1, SMARCA2 act 3, DAX1 inh-1 1, DAX1 inh-2 -1 and hgDAF-12 ag 5.
For CCOc1cc2c(cc1OCC)C(c1ccccc1)N(c1ccc(C(=O)O)cc1)C(=O)C2 (configuration not stated) the results were hcDAF-12 act 0, ssDAF-12 act -1, SMARCA2 act 9.5*, DAX1 inh-1 0, DAX1 inh-2 -1, hgDAF-12 ag 1, SMARCA2 act conf 5 and VP16 Luc act -1.
`CCCc1cc(=O)oc2c(CN(CC)CC)c(O)c(Cl)cc12` gave hcDAF-12 act -1, ssDAF-12 act -2, SMARCA2 act 9.4*, DAX1 inh-1 0, DAX1 inh-2 2, hgDAF-12 ag -3, SMARCA2 act conf -3 and VP16 Luc act 1.
`O=C(COC(=O)CCC(=O)c1ccc(F)cc1)Nc1cccc(S(=O)(=O)N2CCCC2)c1` gave hcDAF-12 act -2, ssDAF-12 act -1, SMARCA2 act 1, DAX1 inh-1 1, DAX1 inh-2 2 and hgDAF-12 ag 1.
`Cc1ccc(/C=C2\SC(N3CCN(C(c4ccccc4)c4ccccc4)CC3)=NC2=O)o1` gave hcDAF-12 act 0, ssDAF-12 act -1, SMARCA2 act 0, DAX1 inh-1 0, DAX1 inh-2 -2 and hgDAF-12 ag -2.
CCC(C)c1ccc(N(C(=O)c2ccco2)C(C(=O)NC2CCCC2)c2cccnc2)cc1 (configuration not stated) was read as hcDAF-12 act -2, ssDAF-12 act 0, SMARCA2 act 8.1*, DAX1 inh-1 0, DAX1 inh-2 -1, hgDAF-12 ag 3, SMARCA2 act conf 4 and VP16 Luc act 5.2*.
For C/C(NC(=O)c1ccccc1)=C1/C(=O)CC2C1C2(C)C (configuration not stated) the results were hcDAF-12 act 1, ssDAF-12 act 0, SMARCA2 act 8.0*, DAX1 inh-1 2, DAX1 inh-2 0, hgDAF-12 ag 9, SMARCA2 act conf 19* and VP16 Luc act 5.
Screening COc1ccc2oc(-c3ccncc3)cc(=O)c2c1 returned hcDAF-12 act 0, ssDAF-12 act -1, SMARCA2 act 8.7*, DAX1 inh-1 3, DAX1 inh-2 2, hgDAF-12 ag 10, SMARCA2 act conf 13* and VP16 Luc act 6.5*.
For CCC1=NN2C(=N)/C(=C\c3cccn3-c3cccc(Cl)c3)C(=O)N=C2S1 the results were hcDAF-12 act 0, ssDAF-12 act -2, SMARCA2 act 0, DAX1 inh-1 0, DAX1 inh-2 -1 and hgDAF-12 ag 1.

Screens deposited in PubChem BioAssay by The Scripps Research Institute Molecular Screening Center.
